High-throughput results deposited in PubChem by The Scripps Research Institute Molecular Screening Center.
A selection: hits, their analogues and other compounds. The true share with any hit is near 3.5%.
TEAD-YAP inh = TEAD-YAP interaction inhibition; HEK-TIYL cells, TEAD-Gal4/YAP UAS-luciferase luminescence; inhibition, % at 9.12 µM; 640,000 tested, 1.4% active; in the data active = inhibition above about 32%;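 also: 0% = median of test compound wells and 100% = reference inhibitor wells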
FBW7 activator = activators of human E3 ligase FBW7; AID 1259310; Q969H0; 650,000 tested, 0.13% active; AlphaScreen FBW7–phospho-cyclin E peptide binding, activator screen; normalized activity (activation), % at 26.1 µM; in the data active = normalized activity above about 1.9%;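 also: purified mutant Fbw7 with reduced substrate affinity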
GPR151 ag = activators of human GPR151; AID 1508602; 650,000 tested, 1% active; PathHunter beta-arrestin GPR151 cells, luminescence; activation, % at 11.2 µM; in the data active = activation above about 4.9%;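 also: 0% = median of compound wells and 100% = cells with positive control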
MITF inh = inhibitors of human MITF; AlphaScreen MITF homodimerization, bead proximity signal; inhibition, % at 2.6 µM; AID 1259374; 650,000 tested, 0.91% active; in the data active = inhibition above about 50%;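 also: 0% = vehicle wells with protein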
Target sequence (O75030 whole entry, looked up): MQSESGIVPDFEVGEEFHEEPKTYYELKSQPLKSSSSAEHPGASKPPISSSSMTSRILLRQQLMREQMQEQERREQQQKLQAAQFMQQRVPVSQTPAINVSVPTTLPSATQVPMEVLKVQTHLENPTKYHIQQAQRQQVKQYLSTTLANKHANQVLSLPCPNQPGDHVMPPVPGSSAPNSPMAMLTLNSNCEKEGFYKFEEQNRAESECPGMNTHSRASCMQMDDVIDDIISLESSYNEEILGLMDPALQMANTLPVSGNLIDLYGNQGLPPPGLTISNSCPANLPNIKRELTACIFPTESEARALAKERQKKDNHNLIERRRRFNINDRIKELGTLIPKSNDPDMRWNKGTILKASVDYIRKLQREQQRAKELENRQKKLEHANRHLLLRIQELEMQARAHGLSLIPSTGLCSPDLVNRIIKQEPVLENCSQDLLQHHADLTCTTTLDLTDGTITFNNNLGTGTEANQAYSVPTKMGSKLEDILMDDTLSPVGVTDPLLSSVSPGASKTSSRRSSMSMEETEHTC
Active calls of the source: *; ! = a repeat was not active.

How did c1cc(CCNc2nccn3c(-c4ccsc4)cnc23)ccn1 do in these assays?
TEAD-YAP inh: 39*; FBW7 activator: 0; GPR151 ag: -1; MITF inh: -9

How did O=C(NCCCNc1ccc(Cl)cc1[N+](=O)[O-])c1cc(F)c(F)cc1Cl do in these assays?
TEAD-YAP inh: -13; FBW7 activator: 0; GPR151 ag: -1; MITF inh: -5

How did COc1ccc(C2CC(c3c(O)cc(C)oc3=O)=NCCS2)c(OC)c1 (centres undefined) do in these assays?
TEAD-YAP inh: 42*; FBW7 activator: 0; GPR151 ag: 0; MITF inh: -2

How did N#C/C(C(=S)Nc1ccccc1)=C1/NN=C2CCCCCN21 do in these assays?
TEAD-YAP inh: -7; FBW7 activator: 0; GPR151 ag: 2; MITF inh: -14

Results for Cc1ccc2c(c1)N(C)/C(=C/c1cccc[n+]1C)S2 ?
TEAD-YAP inh: 55*; FBW7 activator: 0; GPR151 ag: 0; MITF inh: 2

Results for COC1=C(O)C(=O)c2c(cc3oc(C(C)=O)c(O)c3c2O)C1=O ?
TEAD-YAP inh: 2; FBW7 activator: 0; GPR151 ag: -1; MITF inh: 76*

What do the screens show for `Cc1ccc(-c2cccc3cnc(Nc4ccc(C(=O)NC5CC5)cc4)nc23)cn1`?
TEAD-YAP inh: 64*; FBW7 activator: 0; GPR151 ag: -1; MITF inh: -4

How did CC(C)(C)c1ccc(Oc2c(C(F)(F)F)oc3cc(O)ccc3c2=O)cc1 do in these assays?
TEAD-YAP inh: 88*; FBW7 activator: 0; GPR151 ag: 1; MITF inh: -1

What do the screens show for `Cc1ccc2nc(Nc3cccc(C(=O)Nc4ccc(O)cc4)c3)nc(-c3ccccc3)c2c1`?
TEAD-YAP inh: 50*; FBW7 activator: 0; GPR151 ag: 0; MITF inh: 15

What do the screens show for `CCCOC(=O)C1=C(C)NC2=C(C(=O)CC(c3ccc(OC)c(OC)c3)C2)C1c1cccc(C)c1` (centres undefined)?
TEAD-YAP inh: 33*; FBW7 activator: 0; GPR151 ag: 2; MITF inh: -10

Results for Cc1ccc(-c2nc3cccnc3s2)cc1NC(=O)C(F)(F)F ?
TEAD-YAP inh: 32*; FBW7 activator: 0; GPR151 ag: -1; MITF inh: 1

Results for CC1(C)CC2CC(C)(CN2c2ccc(C(=O)O)cc2[N+](=O)[O-])C1 (centres undefined) ?
TEAD-YAP inh: 35*; FBW7 activator: 0; GPR151 ag: -1; MITF inh: 6

What do the screens show for `O=C1CCCC2=C1C(c1ccc(O)c(Br)c1)C1=C(CCCC1=O)O2`?
TEAD-YAP inh: 45*; FBW7 activator: 0; GPR151 ag: 0; MITF inh: 17

Results for O=C(Nc1cccc(O)c1)c1ccc(Br)cc1 ?
TEAD-YAP inh: 36*; FBW7 activator: 1; GPR151 ag: 0; MITF inh: 0

How did O=C(c1cc(-c2ccc(O)cc2)on1)N1CCCCCC1 do in these assays?
TEAD-YAP inh: 50*; FBW7 activator: 0; GPR151 ag: -1; MITF inh: 6

How did COc1cc(C)c(S(=O)(=O)N2CCc3ccccc32)cc1C do in these assays?
TEAD-YAP inh: 50*; FBW7 activator: 0; GPR151 ag: 0; MITF inh: 13

How did COCCn1c(C)cc(C(=O)COC(=O)c2cccc(Oc3ccccc3)c2)c1C do in these assays?
TEAD-YAP inh: -13; FBW7 activator: 0; GPR151 ag: -1; MITF inh: 0

Results for O=C(COc1ccc([N+](=O)[O-])cc1)Nc1ccc(Br)cc1F ?
TEAD-YAP inh: -4; FBW7 activator: 0; GPR151 ag: 4; MITF inh: -1

What do the screens show for `COC(=O)c1cc(Nc2cccc(OC)c2)c2cc(Cl)ccc2n1`?
TEAD-YAP inh: 38*; FBW7 activator: 0; GPR151 ag: 0; MITF inh: 4

What do the screens show for `COc1ccc(-c2coc3cc(O)ccc3c2=O)cc1`?
TEAD-YAP inh: 53*!; FBW7 activator: 0; GPR151 ag: -3; MITF inh: 25

How did C=CCNC(=S)/C(=C(/O)c1ccc2c(c1)NC(=O)CO2)[n+]1ccccc1 do in these assays?
TEAD-YAP inh: 7; FBW7 activator: 0; GPR151 ag: -3; MITF inh: 29

What do the screens show for `C/C(CC(=O)NCc1ccc(F)cc1)=N\NC(=O)c1cccc(C)c1O`?
TEAD-YAP inh: -22; FBW7 activator: 0; GPR151 ag: 0; MITF inh: 11

What do the screens show for `O=C(CSc1ncccn1)Nc1ncc(Cc2ccccc2)s1`?
TEAD-YAP inh: -7; FBW7 activator: 0; GPR151 ag: -1; MITF inh: 1

How did Cc1ncn(-c2ccc(Nc3ncc4cccc(-n5cccn5)c4n3)cc2)n1 do in these assays?
TEAD-YAP inh: 43*; FBW7 activator: 0; GPR151 ag: 3; MITF inh: 2

Results for Cc1ccnc(SCc2cc(=O)c(OC(=O)c3cccc([N+](=O)[O-])c3C)co2)n1 ?
TEAD-YAP inh: -1; FBW7 activator: 0; GPR151 ag: -1; MITF inh: 10

Results for N#Cc1c(/N=C\c2ccc(O)cc2O)sc2c1CCCC2 ?
TEAD-YAP inh: 17; FBW7 activator: 0; GPR151 ag: 1; MITF inh: 18

Results for COc1cc(Nc2nc(Nc3ccc4ncccc4c3)nc3c2ncn3-c2ccsc2)cc(OC)c1OC ?
TEAD-YAP inh: 32*; FBW7 activator: 0; GPR151 ag: -1; MITF inh: 8

How did COc1cc(CN2CCCCC2)c([N+](=O)[O-])cc1OC do in these assays?
TEAD-YAP inh: 6; FBW7 activator: 0; GPR151 ag: 0; MITF inh: -7

Results for O=C(c1cccc(Br)c1)c1cn[nH]c1-c1ccccc1O ?
TEAD-YAP inh: 46*; FBW7 activator: 0; GPR151 ag: 1; MITF inh: 5

What do the screens show for `O=C(CSc1nc(-c2ccccc2)ns1)N1CCCCCC1`?
TEAD-YAP inh: 39*; FBW7 activator: 0; GPR151 ag: -2; MITF inh: 9

How did O=C(Cc1ccccc1)NCC(c1cccs1)N1CCOCC1 (centres undefined) do in these assays?
TEAD-YAP inh: 3; FBW7 activator: 0; GPR151 ag: -1; MITF inh: 8

How did O=C(Cc1ccc(F)cc1)Nc1cc(-c2cn[nH]c2)ccn1 do in these assays?
TEAD-YAP inh: 82*; FBW7 activator: 0; GPR151 ag: 0; MITF inh: -16

Results for CCN(CC)C(=O)CSc1nnc(NC(=O)c2ccc(Cl)cc2)s1 ?
TEAD-YAP inh: 1; FBW7 activator: 0; GPR151 ag: 1; MITF inh: 0

Results for CC(C)=CCC/C(C)=C/CC(C)(C)CNCCN1CCNCC1 ?
TEAD-YAP inh: 58*; FBW7 activator: 1; GPR151 ag: -2; MITF inh: -4

Results for O=C1NC(=O)N(c2cccc(F)c2)C(=O)/C1=C/c1ccc(I)o1 ?
TEAD-YAP inh: 11; FBW7 activator: 0; GPR151 ag: 1; MITF inh: 78*

Results for CCN(CC)C(=O)C1=CC2([N+](=O)[O-])CN(CC(=O)O)CC([N+](=O)[O-])(C1)C2 (centres undefined) ?
TEAD-YAP inh: -1; FBW7 activator: 0; GPR151 ag: 2; MITF inh: 9
